The source of these data is PubChem BioAssay AID504727 (Broad Institute, 2011).

Activity calls are given as the source filed them.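 How the source made its calls: active means fitted half-maximal concentration AC50 at or below ten times the highest valid tested dose, with signal falling as DNA is displaced (actives reach about 34 µM in these data); inconclusive means flat fit at moderate signal loss, or poor fit quality; inactive means the rest, including signal rising instead of falling.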

The nature of this experiment: acridine orange-DNA binding displacement – biochemical, fluorescence polarization, cherry-picked samples, set 2, artefact control for KSHV LANA DNA-binding inhibitor project, dose response (AID 504727). To be noted: series mostly up to 35 µM.
As for `Nc1c(C(=O)Nc2ccccc2F)sc2nc(Cc3ccccc3)cc(C(F)(F)F)c12`, the AC50 is 20.2 µM (active).
In the case of `O=C(/C=C/c1ccco1)Nc1ccccc1C(=O)Nc1cccc(C(=O)O)c1`, the AC50 result was “inactive”.
Under `COc1ccc2nc3ccccc3[n+]([O-])c2c1` stands 26 µM (active).
With `Cc1ccc(S(=O)(=O)/N=C/c2ccc(N(C)C)cc2)cc1` the entry was “inactive”; with `NNc1nc2sc3c(c2c(=O)n1C1CCCCC1)CCN(Cc1ccccc1)C3`, “inactive”; with `CCc1noc(C)c1C(=O)NCCc1c[nH]c2ccccc12`, “inactive”.
With `CCOC(=O)C1CCCN(C(=O)C2c3ccccc3Oc3ccccc32)C1` (configuration not stated) the entry was “inactive”.
`O=C(Nc1ccccc1F)C(=Cc1sc(N2CCOCC2)nc1-c1ccccc1)C(=O)Nc1ccccc1F`: the AC50 was 25.1 µM (active).
`CC1CCCN(C(=O)C(=O)c2cn(CC(=O)N3CCCCCC3)c3ccccc23)C1` (configuration not stated): the AC50 entry was “inactive”.
For `Cc1cc2nc(SCCN3CCOCC3)[nH]c2cc1C`, the AC50 entry was “inactive”.
Under `NC(=O)C1(N2CCCCC2)CCN(Cc2ccc(Br)cc2)CC1` stands “inactive”; under `CCc1ccc(C2CC(c3cccc(Cl)c3)n3nc(N)nc3N2)cc1` (configuration not stated), “inactive”; under `CC(C)Cc1nc(SCC(=O)Nc2nnc(CC(C)C)s2)n[nH]1`, “inactive”.
With `CCn1c(CN2CCCCC2)nc2cc(S(=O)(=O)N3CCCCC3)ccc21` the entry was “inactive”; with `O=C(CCn1c(=S)oc2ccccc21)N1CCN(c2ccc(F)cc2)CC1`, “inactive”; with `CCN(CC)CCCNc1ccc2ncn3c4ccc(O)cc4c(=O)c1c23`, 6.91 µM (active).
`COc1ccc(C(=O)N/N=C/c2ccc(OC)c(COc3ccccc3)c2)cc1`: the AC50 entry is “inactive”.
